Test results published in PubChem BioAssay (NCI).
The panel holds about 83,000 compounds, 20% with a hit somewhere; the sample as a whole holds those more often.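 The test compound was applied at a single concentration to cells in 96-well plates for 48 hours, and percent growth was recorded.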 Values without a mark were called inactive. Activity calls are given as the source filed them. Rule for the calls: active = growth percent below 10; inactive = the rest.

These compounds were tested on HL-60(TB) leukemia (assay: NCI-60 one-dose screen, 48 h (100 = growth as untreated, 0 = no growth, -100 = all killed)). Details: 10 µM unless noted.
`C/C(C=O)=C\c1ccc2c(c1)OCO2` was tested, and the growth was 102%.
Compound `COc1cccc(-n2cc(-c3nc(Cl)c4ccccc4n3)nn2)c1` has a growth of 97.3%.
`CC1(C)OC2COC3(C(=O)O)OC(C)(C)OC3C2O1` (stereo not given) showed a growth of 106%.
In the case of `Cc1[nH]c(C(=O)Nc2ccc(C(=O)NCCN)cc2OC(C)C)c(Cl)c1Cl`, the growth is reported as -21.3% (active).
In the case of `COC[C@H](C)n1c(C2CCOCC2)nc2cnc3cc(-c4c(C)noc4C)c(OC)cc3c21`, the growth is reported as 31.5%.
Work on `CC(NC(=O)Oc1cccc2ccccc12)c1ccccc1` (stereo not given) yielded a growth of 44.8%.
`CCOC(=O)CC1CSC(N/N=C/c2ccc(-n3cccn3)cc2)=N1` (stereo not given) gave a growth of 94%.
`CNCc1ccccc1CN(CC(=O)Nc1ccc2c(c1)CC1(C2)C(=O)Nc2ncccc21)C(=O)C(C)(C)C` (stereo not given) was tested, and the growth was 100%.
With `O=[N+]([O-])c1cc(S(=O)(=O)OCC2CO2)ccc1Cl` (stereo not given) the growth was 80.2%.
For `CSc1cc(SC)ncn1`, the growth was 101%.
`C=C(COC(C)=O)[C@H]1CC/C(C)=C/CC/C(C)=C/CC[C@@]2(C)O[C@H]2C1` gave a growth of 103%.
Work on `Cc1ccc(S(=O)(=O)Nc2c(Br)cc(Br)cc2C(N)=O)cc1` yielded a growth of 83%.
Compound `CCOc1nc(-c2ccccc2)cc2c(O)c(C(=O)N/N=C/c3ccc(N(C)C)cc3)[nH]c(=O)c12` has a growth of 111%.
For `O=C(COc1cc(O)c2c(=O)cc(-c3ccccc3)oc2c1)Nc1ccccc1C(F)(F)F`, the growth was 55%.
`CCOc1cc(NC(=O)c2ccccc2)c(OCC)cc1N` gave a growth of 109%.
In the case of `CSc1cccc(NC(=O)Nc2nc3c(C)cccc3s2)c1`, the growth is reported as 85.8%.
For `CC(C(=O)O)n1c(O)c(C=Nc2cccnc2)sc1=S` (stereo not given), the growth was 82.3%.
Compound `COc1ccc(-c2nc([C@@H](C)Sc3nc(N)cc(N)n3)c(C)s2)cc1OCCN1CCOCC1` has a growth of 105%.
`CC/C=C1/C(=O)C=C[C@@H]1C/C=C\CCCC(=O)O` was tested, and the growth was 52.1%.
With `CN(CCCNC(=O)Cc1ccc2ccc3cccc4ccc1c2c34)CCCNc1cc(-c2ccc3ccccc3c2)nc2ccccc12` the growth was -60.1% (active).
`COc1cc2nc(N3CCCC3)nc(NCCc3ccccc3)c2cc1OC` was tested, and the growth was -53.6% (active).
`COc1ccc(C(=O)C[C@]2(O)C(=O)Nc3c(Cl)ccc(Cl)c32)cc1` was tested, and the growth was -6.62% (active).
For `COc1ccc(N2CCN(CC(=O)N3CCN(c4nnc(-c5ccccc5)c(-c5ccccc5)n4)CC3)CC2)cc1`, the growth was -36.3% (active).
For `COc1ccc(/C=C2\N=C(Nc3ccccc3)N(NC(=O)c3ccccn3)C2=O)cc1`, the growth was 97.7%.
Work on `O=C(c1ccccc1)c1ccc(N2C(=O)C3C4c5ccccc5C(/C=C/C(=O)c5ccccn5)(c5ccccc54)C3C2=O)cc1` (stereo not given) yielded a growth of 30%.
For `CCCCCCCCCCCCCCCCCC(=O)Nc1ccc(O)cc1`, the growth was 5.77% (active).
Compound `O=C(NCCc1c[nH]c2ccccc12)C1Cc2ccccc2CN1C(=O)c1ccco1` (stereo not given) has a growth of 82.8%.
`C=C1CCC2C(C)(CO)C(O)CCC2(C)C1C/C=C1/C(=O)OCC1Oc1ccccc1C` (stereo not given) was tested, and the growth was 57.4%.
With `CC[C@@H](C)/C=C(C)/C=C/C(=O)c1c(O)c(-c2ccc(O)cc2)cn(OC2CC(=O)CCC(C)OC(=O)CC2O)c1=O` (stereo not given in full) the growth was -10.1% (active).
Compound `CC(=O)CSC(C)=O` has a growth of 102%.
In the case of `c1ccc2c(N=NSc3ncnc4nc[nH]c34)c3ccccc3nc2c1`, the growth is reported as -5.76% (active).
In the case of `NC(CSC(c1ccccc1)(c1ccccc1)c1ccc(F)cc1)C(=O)O` (stereo not given), the growth is reported as -39.2% (active).
With `Cc1ccc(C(=O)c2oc3ccc4c(C)cc(=O)oc4c3c2C)cc1` the growth was 7.9% (active).
With `O=C(C[C@@]1(O)C(=O)Nc2c(Cl)ccc(Cl)c21)c1ccc(C2CC2)cc1` the growth was -17.8% (active).
Compound `Cc1ccc2c(-n3nc(C#N)c(C#N)c3N)cc(=O)[nH]c2c1` has a growth of 109%.
`COc1cc(CNC(=O)CCCC/C=C/C(C)C)ccc1OCc1cn(-c2cccc([N+](=O)[O-])c2)nn1` gave a growth of 109%.
`COc1ccc2c(c1)nc(N)c1c3cc(C)c(C)cc3cn21` gave a growth of 79.6%.
`O=C(Nc1cccc2c1CCCC2)c1cc2ccccc2cc1O` gave a growth of 14.9%.
`O=[N+]([O-])c1ccccc1NC1c2ccccc2Oc2ccccc21` was tested, and the growth was -14.4% (active).
`C=C1c2c(C)nn(-c3ccc(O)cc3)c2N(C)C23C[C@@H]1C1(C)c4c(C)nn(-c5ccc(O)cc5)c4N(C)C(C)(C[C@H]12)C3` (stereo not given in full) was tested, and the growth was 4.76% (active).
